# From PubChem BioAssay (Tox21)
# Where “and” joins values, the source holds several entries; their conditions need not be identical. Identical values can stand only once. Records with an inconclusive call do not appear. Entries that show only a call come without a potency. Calls of active or inactive are those of the source. Unless noted, the call rests on the fitted dose curve; in most records, active means well fitted curve in the direction sought with a large enough effect in the repeat runs; inconclusive means weak or mixed curves; inactive means flat fitted curve, though single readings scatter.
# Columns and labels:
# [1] = qHTS assay to test for compound auto fluorescence at 535 nm (green) in HEK293 cells (AID 720680); settings: green autofluorescence 485/535 nm; series mostly up to 91.3 µM
# [2] = qHTS assay to test for compound auto fluorescence at 460 nm (blue) in HEK293 cell free culture (AID 720681); settings: cell-free medium, autofluorescence 405/460 nm (blue); series mostly up to 91.3 µM
# Procedure, shortened: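 Test compounds were pinned into cell-free culture medium (DMEM with 10% FBS) and fluorescence was read directly at Ex/Em 405/460 nm. Signals were expressed as fluorescence equivalents of triamterene, with DMSO vehicle as control.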
# [3] = qHTS assay to test for compound auto fluorescence at 535 nm (green) in HEK293 cell free culture (AID 720682); settings: cell-free medium, green autofluorescence 485/535 nm, stronger effect = higher value; series mostly up to 91.3 µM
# Procedure, shortened: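 Fluorescein serves as the green reference fluorophore; each compound's intrinsic emission at 535 nm (excitation 485 nm) is reported as an equivalent amount of that dye, measured in serum-containing DMEM without cells.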
# [4] = qHTS assay to test for compound auto fluorescence at 590 nm (red) in HEK293 cell free culture (AID 720683); settings: cell-free medium autofluorescence, Ex540/Em590 red; series mostly up to 91.3 µM
# Procedure, shortened: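 Tox21 10K library compounds were pinned into cell-free DMEM with 10% FBS and fluorescence was read at excitation 540 nm. Activity is expressed as Rose Bengal sodium equivalency.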
# [5] = qHTS assay to test for compound auto fluorescence at 590 nm (red) in HepG2 cell free culture (AID 720684); settings: cell-free medium autofluorescence, red 540/590 nm; series mostly up to 91.3 µM
# Procedure, shortened: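 Readout: intrinsic compound fluorescence at 590 nm emission after 540 nm excitation, scaled to Rose Bengal sodium. Matrix was cell-free MEM with 10% FBS; DMSO vehicle wells served as control.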
# [6] = qHTS assay to test for compound auto fluorescence at 535 nm (green) in HepG2 cell free culture (AID 720686); settings: Cell-free medium, green autofluorescence 485/535 nm; series mostly up to 91.3 µM
# [7] = qHTS assay to test for compound auto fluorescence at 460 nm (blue) in HepG2 cells (AID 720687); settings: autofluorescence 405/460 nm, 1 h; series mostly up to 91.3 µM
# Procedure, shortened: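 Cells (2,000/well in MEM with 10% FBS) attached overnight at 37 C, then were exposed to compound or DMSO for 1 hr at 37 C, 5% CO2. Fluorescence read at Ex/Em 405/460 nm, expressed as triamterene-equivalent signal.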
# [8] = biological target: Glucocorticoid receptor (Homo sapiens) (UniProt P04150); experiment: qHTS assay to identify small molecule agonists of the glucocorticoid receptor (GR) signaling pathway (AID 720691; active means well fitted activation curve with a large enough effect in the signal ratio in the repeat runs, not every such curve was filed as active; the % refers to the signal ratio); settings: GR-bla HeLa, beta-lactamase reporter ratio, 18 h; activation: at 62.4 µM (top of the series) unless noted
# Procedure, shortened: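 HeLa GR-bla reporter line; cells pre-incubated 4 h, compound in DMSO 18 h at 37 C; LiveBLAzer B/G FRET substrate 2 h RT; fluorescence intensity read-out.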
# [9] = biological target: Glucocorticoid receptor (Homo sapiens) (UniProt P04150); experiment: qHTS assay to identify small molecule antagonists of the glucocorticoid receptor (GR) signaling pathway (AID 720692; active means well fitted inhibition curve with a large enough effect in the signal ratio in the repeat runs, not every such curve was filed as active; the % refers to the signal ratio; further: potency means the concentration at half of the fitted maximal effect); settings: GR-bla HeLa, beta-lactamase FRET ratio, dexamethasone-stimulated, 18 h; series mostly up to 58.5 µM
# Procedure, shortened: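 Read-out: beta-lactamase FRET substrate fluorescence, 2 h at room temperature, in HeLa cells stably carrying a GRE-driven bla reporter. Compounds were co-incubated with 5 nM dexamethasone agonist (final) for 18 h at 37 C.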
# Sequence of Glucocorticoid receptor (Homo sapiens) (P04150 whole entry, looked up): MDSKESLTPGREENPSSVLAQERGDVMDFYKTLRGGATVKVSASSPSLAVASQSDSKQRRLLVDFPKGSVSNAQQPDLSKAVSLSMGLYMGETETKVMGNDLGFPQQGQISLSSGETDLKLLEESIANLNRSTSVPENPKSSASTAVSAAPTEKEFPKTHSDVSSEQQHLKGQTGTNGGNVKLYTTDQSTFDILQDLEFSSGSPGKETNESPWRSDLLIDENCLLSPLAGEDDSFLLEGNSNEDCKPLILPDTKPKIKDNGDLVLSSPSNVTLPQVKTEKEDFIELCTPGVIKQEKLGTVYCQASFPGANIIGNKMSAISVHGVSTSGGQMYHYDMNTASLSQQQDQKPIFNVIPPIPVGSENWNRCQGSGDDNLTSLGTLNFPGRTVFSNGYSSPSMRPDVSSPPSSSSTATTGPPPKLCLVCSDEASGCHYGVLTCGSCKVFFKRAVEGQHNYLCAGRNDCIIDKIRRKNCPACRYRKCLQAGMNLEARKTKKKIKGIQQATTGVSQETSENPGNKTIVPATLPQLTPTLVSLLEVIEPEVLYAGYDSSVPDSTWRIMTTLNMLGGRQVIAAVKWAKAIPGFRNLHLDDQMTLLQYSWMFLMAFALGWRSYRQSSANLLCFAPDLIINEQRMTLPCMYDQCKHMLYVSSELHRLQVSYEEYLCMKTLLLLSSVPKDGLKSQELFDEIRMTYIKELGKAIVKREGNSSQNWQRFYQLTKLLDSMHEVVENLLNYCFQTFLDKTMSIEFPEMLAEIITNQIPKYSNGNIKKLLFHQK
Structure (SMILES),outcome [1],Potency [2],outcome [3],outcome [4],outcome [5],outcome [6],outcome [7],Potency [8],Potency [9]
Cc1cc(NS(=O)(=O)c2ccc(N)cc2)no1,inactive,inactive,inactive,inactive,inactive,inactive,inactive,inactive,inactive
CCOC(=O)C1OC1c1ccccc1 (stereo not given),inactive,inactive,inactive,inactive,inactive,inactive,inactive,inactive,inactive
COC(=O)c1ccccc1O,inactive,inactive,inactive,inactive,inactive,inactive,inactive,–,–
CC(=O)[C@@]1(O)CC[C@H]2[C@@H]3CCC4=CC(=O)CC[C@]4(C)[C@H]3CC[C@@]21C,inactive,inactive,inactive,inactive,inactive,inactive,inactive,inactive,1.07 µM (active) and 275 nM (active)
C=C(C)C(=O)OCCCCCC,inactive,inactive,inactive,inactive,inactive,inactive,inactive,inactive,inactive
CCCCC(CC)COC(C)=O (stereo not given),inactive,inactive,inactive,inactive,inactive,inactive,inactive,inactive,inactive
Oc1ccc(OCc2ccccc2)cc1,inactive,inactive,inactive,inactive,inactive,inactive,inactive,inactive,–
